# From PubChem BioAssay AID624483 (NMMLSC, 2012)
# The whole screen tested about 360,000 compounds, of which about 11,000 (3.1%) were called active. Inconclusive results (about 2%) are left out. Cut-off read from the data, not from the text of the source: active = fluorescence intensity above about 16000; inconclusive = no clear call, values can overlap the other calls; inactive = below that. What follows is part of a selection rich in actives, with near analogues and random picks from the rest.
# Experiment: counter-screen for toxin protease inhibitors: compound fluorescence, primary screen, artefact control for toxin protease inhibitor project, biochemical, multiplex microsphere, HTS (AID 624483)
# Settings: compound autofluorescence counterscreen, microsphere flow cytometry; stronger effect = higher value
row,Structure (SMILES),fluorescence intensity
1,CN(C)CCCOc1ccc(-c2ccc3nccn3c2)cn1,3380 (inactive)
2,C=CCn1c(CNC(=O)c2ccco2)nnc1SCC(=O)c1ccc(OC)cc1,3770 (inactive)
3,CC(C)CN1CCC1(C)C(=O)Nc1ccc(OC(F)F)cc1 (centres undefined),3880 (inactive)
4,CCN(CC(=O)Nc1c(F)cccc1F)C(=O)c1cnc(C)cn1,4920 (inactive)
5,COC(=O)c1ccc(C)c(NC(=O)Cn2c(C)csc2=O)c1,3770 (inactive)
6,COc1ccc(C(C)(O)c2nc(-c3ccc(C)c(C)c3)cs2)cc1 (centres undefined),3400 (inactive)
7,CCn1c(=O)cc(SCC(=O)NCc2ccc3c(c2)OCO3)c2ccccc21,23400 (active)
8,CCCCC(CC)C(=O)Nc1ccc(Cl)cn1 (centres undefined),21400 (active)
9,O=C(Nc1ccc(C(=O)N2CCOCC2)cc1)Nc1cccc(C(F)(F)F)c1,6040 (inactive)
10,O=C(NCC1CCCO1)C(C(=O)c1ccccc1)n1cc(Cl)ccc1=O (centres undefined),19700 (active)
11,COc1ccc(S(=O)(=O)N2CCCCC2c2cc(C(=O)NCc3ccc(F)cc3)no2)cc1 (centres undefined),2840 (inactive)
12,CCC1(C)N(O)C(C)(C)C(c2ccc(OC)cc2)=[N+]1[O-] (centres undefined),5620 (inactive)
13,Cc1ccc(-n2nc(N)c3c(=O)oc(N(C)C)nc32)cc1,23400 (active)
14,Cc1ccc(NC(=O)CSc2nnc(-c3cnccn3)n2Cc2ccco2)cc1C,3350 (inactive)
15,CC1(Oc2ccccc2-c2ccno2)CCN(Cc2ccc(-c3ccccc3)o2)C1 (centres undefined),3970 (inactive)
16,CCc1nc2nc(C)c(NS(=O)(=O)c3ccc4c(c3)CCCC4)c(=O)n2[nH]1,4030 (inactive)
17,CCc1ccnc(NS(=O)(=O)c2ccc3c(c2)OCCO3)c1,6030 (inactive)
18,NNC(=O)c1ccc(COCC(F)(F)C(F)F)cc1,4020 (inactive)
19,COc1cc(C2NC(=O)NC(c3ccccc3)=C2C(C)=O)c(Br)cc1OCC(N)=O (centres undefined),3130 (inactive)
20,CCOC(=O)C1=C(CC)OC(N)=C(C#N)C1c1ccc(F)cc1F (centres undefined),2060 (inactive)
21,COc1cccc(C(O)c2nc(-c3ccc(C)c(C)c3)cs2)c1 (centres undefined),3830 (inactive)
22,COc1ccc(S(=O)(=O)NCc2ccc(C(=O)N(C)Cc3ccco3)cc2)cc1,10900 (inactive)
23,Cc1ccc(SCc2cc(=O)[nH]c(N3CCCCC3)n2)cc1,4420 (inactive)
24,COc1ccc(OCC(=O)NCCc2ccc(S(N)(=O)=O)cc2)cc1,19600 (active)

row,Structure (SMILES),fluorescence intensity
1,COCCNS(=O)(=O)c1cc(Br)ccc1OC,24900 (active)
2,O=C(CSc1ncccn1)NC(=O)NCc1ccccc1,10500 (inactive)
3,Nc1ccccc1Sc1cc(Cl)nnc1Cl,3840 (inactive)
4,CCCCC(C(=O)NC(C)(C)C)N(Cc1ccccc1)C(=O)c1snc(C(N)=O)c1N (centres undefined),3460 (inactive)
5,Cc1ncc([N+](=O)[O-])n1CCOC(=O)c1ccc(Br)cc1,4830 (inactive)
6,CC(OC(=O)CN1C(=O)C2CCCCC2C1=O)C(=O)Nc1ncc(Cl)cc1Cl (centres undefined),23500 (active)
7,COc1ccc(COC[C@H](CC(C)C)N2CCN(C(=O)c3cccc(C(F)(F)F)c3)CCC2=O)cc1,4210 (inactive)
8,CCC(=NCc1ccco1)c1c(O)n(Cc2ccccc2)c(=O)[nH]c1=O,16900 (active)
9,CCOC(=O)NNc1cc(C(F)(F)F)ccn1,3590 (inactive)
10,Cc1occc1C(=O)Nc1cccc(S(=O)(=O)N2CCOCC2)c1,3850 (inactive)
11,Nc1c(-c2ccc(F)cc2)cnc2ncnn12,6020 (inactive)
12,COc1cccc(N2CCN(C(=O)Nc3ccc4c(c3)NC(=O)CO4)CC2)c1,19600 (active)
13,COc1cc(NC(=O)c2ccc(CNc3c(N4CCCC4)c(=O)c3=O)cc2)cc(OC)c1OC,4980 (inactive)
14,Cc1c(Cl)cccc1NC(=S)NCC(O)c1ccccc1 (centres undefined),2920 (inactive)
15,O=[N+]([O-])c1ccc(NCCCN2CCOCC2)c(Cl)c1,22800 (active)
16,COC(=O)c1cnn2c(C(F)(F)F)cc(-c3ccco3)nc12,4440 (inactive)
17,CCNC(=O)C1(C)CCCN(Cc2noc(-c3ccccc3OC)n2)C1 (centres undefined),3700 (inactive)
18,c1ccc(C2CNCc3c2ccc2ccccc32)cc1 (centres undefined),10400 (inactive)
19,N#Cc1ccccc1NC(=O)c1ccc2c(c1)OCO2,3490 (inactive)
20,COc1cccc(-c2nc3ccc(N4CCN(C)CC4)cc3[nH]2)c1,3340 (inactive)
21,COc1ccc(-c2cc(=O)oc3cc(OC(C)C(=O)Nc4ccc(CN5CCOCC5)cc4)ccc23)cc1 (centres undefined),5340 (inactive)
22,Nc1ccccc1SCc1cc([N+](=O)[O-])cc2c1OCOC2,22000 (active)
23,COCC(C)n1c(SCC(=O)NC2CCCCC2C)nc2ccccc2c1=O (centres undefined),2940 (inactive)
24,Cc1ccc(S(=O)(=O)NC2CCCCCC2)cc1,3430 (inactive)

row,Structure (SMILES),fluorescence intensity
1,Cc1cc(Cl)ccc1-c1nc(NCCN(C)C)nc2ccsc12,2870 (inactive)
2,Cc1ccc(-c2cnc(C(O)c3cc(Cl)cc(Cl)c3)[nH]2)cc1 (centres undefined),2960 (inactive)
3,COC(=O)c1ccc(OCC(O)CN(CCO)CC(O)Cn2ccc3ccccc32)cc1 (centres undefined),2540 (inactive)
4,Nc1nc(SC23CC4CC(CC(C4)C2)C3)ns1,3930 (inactive)
5,FC(F)(F)c1nnc2c3ccccc3c(Cl)nn12,3190 (inactive)
6,O=C(OCc1nc2ccccc2[nH]1)C1CCCCC1,2190 (inactive)
7,COc1ccc(NS(=O)(=O)c2cccc(C(=O)NCCc3ccc(S(N)(=O)=O)cc3)c2)cc1,8740 (inactive)
8,Cc1ccc(NS(=O)(=O)c2ccc(-c3coc(C)n3)cc2)c(C)c1,5350 (inactive)
9,CC1=C(C(=O)N(C(C)C)C(C)C)CC(CC(=O)NCC2CCCCC2)C(=O)N1Cc1ccccc1 (centres undefined),5490 (inactive)
10,Cc1nc2ccc(S(=O)(=O)NCC(=O)NCCN3CCCCC3C)cc2s1 (centres undefined),3450 (inactive)
11,COc1ccc2c(c1)CCc1c(C(=O)Nc3c(C)n(C)n(-c4ccccc4)c3=O)noc1-2,21100 (active)
12,CCOC(=O)c1ccc(COC(=O)CCc2nc(-c3ccccc3)c(-c3ccccc3)o2)cc1,16400 (active)
13,CN(Cc1ccccc1F)c1cc2c(c3c1ccn3C)C1CCC2O1 (centres undefined),5510 (inactive)
14,CCCc1cc(=O)[nH]c(SCC(=O)Nc2ccc(C(=O)Nc3ccccc3OC)cc2)n1,3560 (inactive)
15,COc1ccc(Br)cc1CN(C)C(=O)C1CC(=O)N(C2CCCC2)C1 (centres undefined),3870 (inactive)
16,Cc1cc(C)c2nc3nc(C)cc(C)c3c(N)c2c1,2140 (inactive)
17,CC(=O)NN=C(C)c1ccc(NC(=O)C2CC2)cc1,3420 (inactive)
18,CCOC(=O)c1cnc(-n2nc(C)cc2C)nc1-n1nc(C)cc1C,16800 (active)
19,Cc1cccc(C)c1NC(=O)CN1C(=O)C(C)Oc2ccccc21 (centres undefined),4620 (inactive)
20,COc1cc(C(O)c2nc(-c3cccc(C(=O)O)c3)cs2)ccc1F (centres undefined),3440 (inactive)
21,COc1ccccc1N1CCN(Cc2ccc(OC)c3ccccc23)CC1,21400 (active)
22,COC(=O)[C@@]1(Sc2ccc(C)cc2)CC(=O)N(c2cccc(SC)c2)[C@@H]1c1ccccc1,4090 (inactive)
23,COc1ccc2oc(=O)c(C(=O)O)cc2c1,20900 (active)
24,Cc1cc(OCC(=O)N(C)c2c(N)n(Cc3ccccc3)c(=O)[nH]c2=O)c(C(C)C)cc1Cl,5120 (inactive)

row,Structure (SMILES),fluorescence intensity
1,N=c1c2c3c(sc2ncn1N)CCCCC3,19400 (active)
2,O=C(NCc1ccco1)c1cccc(-c2ccc3nncn3c2)c1,3920 (inactive)
3,N#Cc1ccc(-c2ccc(Cl)cc2)nc1Oc1ccc(F)cc1,9640 (inactive)
4,COc1ccc(C(c2nnnn2C2CCCC2)N2CCN(C/C=C/c3ccccc3)CC2)cc1 (centres undefined),5910 (inactive)
5,CC(=O)Nc1cc(-c2ccc(N3CCN(C)CC3)cc2)cn2c(-c3ccc(F)cc3)cnc12,3850 (inactive)
6,CC(C)(C)NC(=O)NC(=O)COC(=O)Cc1c(F)cccc1Cl,4470 (inactive)
7,CC(C)C[C@@H]1COc2cc(N3CCC[C@@H]3CO)ccc2S(=O)(=O)N1,6270 (inactive)
8,CCC(C(=O)Nc1ncccn1)(C(F)(F)F)C(F)(F)F,3150 (inactive)
9,O=C(NCc1ccc(F)cc1F)[C@@H]1CCCN1C(=O)[C@@H]1CCCN1C(=O)c1cccc(Cl)c1,6340 (inactive)
10,N#Cc1cccc(NC(=O)c2cc(C3CCCCN3C(=O)CCc3ccccc3)on2)c1 (centres undefined),4290 (inactive)
11,CCOc1ccc(-c2nnn(CC(=O)N3CCN(c4ccc(OC)cc4)CC3)n2)cc1OCC,4250 (inactive)
12,O=S(=O)(N1CCCCC1)N1CCNCC1,9990 (inactive)
13,Nc1cc(N)nc(SCc2ccc(Cl)cc2)n1,4250 (inactive)
14,CC1(C)CC(=O)C=C(c2ccccc2CO)C1=O,3370 (inactive)
15,CN(C(=O)c1c(Cl)cnn1C)C12CC3CC(CC(C3)C1)C2,2490 (inactive)
16,Cc1ccc(NC2=NC(c3ccccc3)n3c(nc(C)cc3=O)N2)cc1 (centres undefined),3910 (inactive)
17,COc1ccc(OCCCC(=O)Oc2ccc(OC)cc2)cc1,21300 (active)
18,COc1ccc(CCNC(=O)c2cc3sccc3n2C)cc1OC,21800 (active)
19,CC(=O)Nc1cc(C(=O)O)ccc1S(=O)(=O)c1ccc(Cl)cc1,22400 (active)
20,Fc1ccccc1OCCCCn1cncn1,5750 (inactive)
21,CCOC(=O)c1cnc(-n2nc(C)cc2C)nc1NNc1cc(C)nc(-c2ccccc2)n1,7400 (inactive)
22,O=C(O)CSc1c2c(nc3cc(C(=O)Nc4cccc(C(F)(F)F)c4)ccc13)CCCC2,5110 (inactive)
